Source: the supplement of paper PMC6522484
± gives the standard deviation of the averaged measurements.

Columns and labels:
DLD1 [1] = experiment: cell viability (CellTiter-Glo) relative to plate median (fraction of plate median); higher = more viable cells; details: 5 µM; treatment time 24 h; reporter: 7TFP
Outline: (§1)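 Colorectal cancer lines with stably integrated lentiviral TCF/Wnt firefly luciferase reporters received library compounds at a final 5 µM, 24 h after seeding into 384-well plates, for a 24 h exposure. Reported figures are plate-median-normalised firefly luciferase or CellTiterGlo luminescence per well. They average two independent replicates.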

HCT116 = experiment: as above; details: 5 µM; treatment time 24 h; reporter: TCF4/Wnt
Outline: as §1

SW480 [2] = experiment: as above; details: 5 µM; treatment time 24 h; reporter: 7TFP
Outline: as §1

DLD1 [3] = experiment: TCF/Wnt firefly luciferase reporter signal relative to plate median (fraction of plate median); higher = higher Wnt reporter signal; details: 5 µM; treatment time 24 h; reporter: 7TFP
Outline: as §1

SW480 [4] = experiment: as above; details: 5 µM; treatment time 24 h; reporter: 7TFP
Outline: as §1

SMILES: NC(=O)Cc1ccccc1 [Phenylacetamide]
- cell viability (DLD1 [1]): 1.11 ± 0.071
- cell viability (HCT116): 1.005 ± 0.0071
- cell viability (SW480 [2]): 1.01 ± 0.016
- TCF/Wnt firefly luciferase reporter signal (DLD1 [3]): 1.11 ± 0.14
- TCF/Wnt firefly luciferase reporter signal (SW480 [4]): 1.11

SMILES: C=CCC1(C(C)CCC)C(=O)NC(=S)NC1=O (stereo not given)
- cell viability (DLD1 [1]): 1.03 ± 0.076
- cell viability (HCT116): 1.18 ± 0.23
- cell viability (SW480 [2]): 0.951 ± 0.0028
- TCF/Wnt firefly luciferase reporter signal (DLD1 [3]): 1.02 ± 0.035
- TCF/Wnt firefly luciferase reporter signal (SW480 [4]): 0.794 ± 0.011

SMILES: O=C1C=CC(=O)c2c(O)cccc21
- cell viability (DLD1 [1]): 0.921 ± 0.035
- cell viability (HCT116): 0.972 ± 0.033
- cell viability (SW480 [2]): 0.961 ± 0.016
- TCF/Wnt firefly luciferase reporter signal (DLD1 [3]): 1.03
- TCF/Wnt firefly luciferase reporter signal (SW480 [4]): 1.08 ± 0.064

SMILES: COc1cc([C@@H]2c3cc4c(cc3[C@@H](O)[C@H]3COC(=O)[C@H]23)OCO4)cc(OC)c1O
- cell viability (DLD1 [1]): 0.952 ± 0.082
- cell viability (HCT116): 0.613 ± 0.12
- cell viability (SW480 [2]): 1.06 ± 0.021
- TCF/Wnt firefly luciferase reporter signal (DLD1 [3]): 0.785 ± 0.17
- TCF/Wnt firefly luciferase reporter signal (SW480 [4]): 0.742 ± 0.084

SMILES: CC(C)=CCCC1(C)C=Cc2c(O)c3c(c(CC=C(C)C)c2O1)OC12C(CC4CC1C(C)(C)OC2(C/C=C(/C)C(=O)O)C4O)C3=O (stereo not given)
- cell viability (DLD1 [1]): 0.979 ± 0.087
- cell viability (HCT116): 1.04 ± 0.014
- cell viability (SW480 [2]): 1.08 ± 0.028
- TCF/Wnt firefly luciferase reporter signal (DLD1 [3]): 0.975 ± 0.027
- TCF/Wnt firefly luciferase reporter signal (SW480 [4]): 0.807 ± 0.036

SMILES: COC1=C[C@]23CCCN2CCc2cc4c(cc2[C@@H]3[C@@H]1O)OCO4
- cell viability (DLD1 [1]): 0.98 ± 0.14
- cell viability (HCT116): 1.01 ± 0.035
- cell viability (SW480 [2]): 1.01 ± 0.021
- TCF/Wnt firefly luciferase reporter signal (DLD1 [3]): 0.997 ± 0.32
- TCF/Wnt firefly luciferase reporter signal (SW480 [4]): 0.953 ± 0.067

SMILES: NCC(=O)c1ccccc1
- cell viability (DLD1 [1]): 0.981 ± 0.11
- cell viability (HCT116): 0.999 ± 0.059
- cell viability (SW480 [2]): 0.983 ± 0.018
- TCF/Wnt firefly luciferase reporter signal (DLD1 [3]): 0.851 ± 0.14
- TCF/Wnt firefly luciferase reporter signal (SW480 [4]): 0.917 ± 0.2

SMILES: C=CC[C@]1(O)CC[C@H]2[C@@H]3CCC4=CC(=O)CCC4=C3C=C[C@@]21C
- cell viability (DLD1 [1]): 1.11 ± 0.16
- cell viability (HCT116): 0.961 ± 0.052
- cell viability (SW480 [2]): 0.963 ± 0.081
- TCF/Wnt firefly luciferase reporter signal (DLD1 [3]): 0.945 ± 0.078
- TCF/Wnt firefly luciferase reporter signal (SW480 [4]): 0.9875 ± 0.00071

SMILES: CCNc1nc(Cl)nc(NCC)n1
- cell viability (DLD1 [1]): 0.955 ± 0.028
- cell viability (HCT116): 1.065 ± 0.0071
- cell viability (SW480 [2]): 1.02 ± 0.03
- TCF/Wnt firefly luciferase reporter signal (DLD1 [3]): 0.9375 ± 0.005
- TCF/Wnt firefly luciferase reporter signal (SW480 [4]): 0.886 ± 0.034

SMILES: CN(C)C(=O)Oc1ccc[n+](C)c1
- cell viability (DLD1 [1]): 1.04 ± 0.042
- cell viability (HCT116): 1.04 ± 0.11
- cell viability (SW480 [2]): 1.02
- TCF/Wnt firefly luciferase reporter signal (DLD1 [3]): 1.08 ± 0.078
- TCF/Wnt firefly luciferase reporter signal (SW480 [4]): 1.05 ± 0.035

SMILES: CN1[C@@H]2CC[C@H]1C[C@@H](OC(=O)[C@H](CO)c1ccccc1)C2
- cell viability (DLD1 [1]): 1.06 ± 0.14
- cell viability (HCT116): 1.09
- cell viability (SW480 [2]): 1 ± 0.086
- TCF/Wnt firefly luciferase reporter signal (DLD1 [3]): 0.974 ± 0.11
- TCF/Wnt firefly luciferase reporter signal (SW480 [4]): 1.05 ± 0.028

SMILES: O=C1CCC[C@@H]2[C@H]3C[C@@H](CN12)[C@@H]1CCCCN1C3.[O-][Cl+3]([O-])([O-])O
- cell viability (DLD1 [1]): 1.01 ± 0.024
- cell viability (HCT116): 0.956 ± 0.053
- cell viability (SW480 [2]): 0.976 ± 0.021
- TCF/Wnt firefly luciferase reporter signal (DLD1 [3]): 0.922 ± 0.022
- TCF/Wnt firefly luciferase reporter signal (SW480 [4]): 0.97 ± 0.018

SMILES: COP(=S)(OC)SCn1nnc2ccccc2c1=O
- cell viability (DLD1 [1]): 0.983 ± 0.02
- cell viability (HCT116): 0.939 ± 0.049
- cell viability (SW480 [2]): 0.955 ± 0.0071
- TCF/Wnt firefly luciferase reporter signal (DLD1 [3]): 0.991 ± 0.13
- TCF/Wnt firefly luciferase reporter signal (SW480 [4]): 0.903 ± 0.14

SMILES: Cc1nccc2c1[nH]c1cc(O)ccc12
- cell viability (DLD1 [1]): 0.984 ± 0.0099
- cell viability (HCT116): 0.978 ± 0.06
- cell viability (SW480 [2]): 1.01 ± 0.018
- TCF/Wnt firefly luciferase reporter signal (DLD1 [3]): 1.01 ± 0.03
- TCF/Wnt firefly luciferase reporter signal (SW480 [4]): 0.978 ± 0.046

SMILES: C[C@@H]1CC[C@@]2(OC1)O[C@H]1[C@@H](O)[C@H]3[C@@H]4CC[C@H]5C[C@@H](O[C@@H]6O[C@H](CO)[C@H](O[C@@H]7O[C@H](CO)[C@@H](O)[C@H](O[C@@H]8OC[C@@H](O)[C@H](O)[C@H]8O)[C@H]7O[C@@H]7O[C@H](CO)[C@H](O)[C@H](O[C@@H]8O[C@H](CO)[C@@H](O)[C@H](O)[C@H]8O)[C@H]7O)[C@H](O)[C@H]6O)[C@H](O)C[C@]5(C)[C@H]4CC[C@]3(C)[C@H]1[C@@H]2C
- cell viability (DLD1 [1]): 1.02 ± 0.11
- cell viability (HCT116): 1.065 ± 0.0071
- cell viability (SW480 [2]): 1.035 ± 0.0071
- TCF/Wnt firefly luciferase reporter signal (DLD1 [3]): 0.986 ± 0.09
- TCF/Wnt firefly luciferase reporter signal (SW480 [4]): 1.095 ± 0.0071

SMILES: CCCCC[C@H](O)c1c(O)cc2c(c1O)C(=O)c1c(O)cc(O)cc1C2=O [Averantin]
- cell viability (DLD1 [1]): 1.02 ± 0.035
- cell viability (HCT116): 1.075 ± 0.0071
- cell viability (SW480 [2]): 0.9935 ± 0.00071
- TCF/Wnt firefly luciferase reporter signal (DLD1 [3]): 1 ± 0.11
- TCF/Wnt firefly luciferase reporter signal (SW480 [4]): 0.939 ± 0.14

SMILES: CCOC(=O)c1cncn1[C@H](C)c1ccccc1
- cell viability (DLD1 [1]): 1.04 ± 0.035
- cell viability (HCT116): 0.987 ± 0.018
- cell viability (SW480 [2]): 0.9905 ± 0.0078
- TCF/Wnt firefly luciferase reporter signal (DLD1 [3]): 0.965 ± 0.013
- TCF/Wnt firefly luciferase reporter signal (SW480 [4]): 0.995 ± 0.022

SMILES: C[C@]12CCC3C(CC[C@H]4C[C@H](OS(=O)(=O)O)CC[C@]34C)C1CCC2=O (stereo not given in full)
- cell viability (DLD1 [1]): 1.03 ± 0.021
- cell viability (HCT116): 1.02 ± 0.079
- cell viability (SW480 [2]): 1.04 ± 0.061
- TCF/Wnt firefly luciferase reporter signal (DLD1 [3]): 0.755 ± 0.015
- TCF/Wnt firefly luciferase reporter signal (SW480 [4]): 0.966 ± 0.039

SMILES: CC1C[C@H]2CC(=O)[C@H]3CCCN4CCC[C@H]2[C@]34C1.[O-][Cl+3]([O-])([O-])O (stereo not given in full)
- cell viability (DLD1 [1]): 0.97 ± 0.011
- cell viability (HCT116): 1.01 ± 0.031
- cell viability (SW480 [2]): 0.933 ± 0.0042
- TCF/Wnt firefly luciferase reporter signal (DLD1 [3]): 1.1 ± 0.099
- TCF/Wnt firefly luciferase reporter signal (SW480 [4]): 1.1 ± 0.16

SMILES: O=C1c2ccccc2-c2cccc3cccc1c23
- cell viability (DLD1 [1]): 1 ± 0.084
- cell viability (HCT116): 0.852 ± 0.088
- cell viability (SW480 [2]): 0.991 ± 0.028
- TCF/Wnt firefly luciferase reporter signal (DLD1 [3]): 0.912 ± 0.056
- TCF/Wnt firefly luciferase reporter signal (SW480 [4]): 0.987 ± 0.033

SMILES: NCC(O)c1ccc(O)cc1 (stereo not given)
- cell viability (DLD1 [1]): 0.972 ± 0.097
- cell viability (HCT116): 0.923 ± 0.015
- cell viability (SW480 [2]): 0.972 ± 0.011
- TCF/Wnt firefly luciferase reporter signal (DLD1 [3]): 0.954 ± 0.21
- TCF/Wnt firefly luciferase reporter signal (SW480 [4]): 0.943 ± 0.043

SMILES: COc1cc2ccc(=O)oc2c2ccoc12
- cell viability (DLD1 [1]): 0.932 ± 0.077
- cell viability (HCT116): 1.01 ± 0.02
- cell viability (SW480 [2]): 0.9355 ± 0.0035
- TCF/Wnt firefly luciferase reporter signal (DLD1 [3]): 0.968 ± 0.17
- TCF/Wnt firefly luciferase reporter signal (SW480 [4]): 0.996 ± 0.063

SMILES: C[C@H]1CC[C@]2(NC1)O[C@H]1C[C@H]3[C@@H]4CC[C@H]5C[C@@H](O)CC[C@]5(C)[C@H]4CC[C@]3(C)[C@H]1[C@@H]2C
- cell viability (DLD1 [1]): 0.956 ± 0.076
- cell viability (HCT116): 1.01 ± 0.052
- cell viability (SW480 [2]): 0.988 ± 0.06
- TCF/Wnt firefly luciferase reporter signal (DLD1 [3]): 1.03 ± 0.035
- TCF/Wnt firefly luciferase reporter signal (SW480 [4]): 1.09 ± 0.057

SMILES: CC[C@H]1CN2CCc3cc(OC)c(OC)cc3[C@@H]2C[C@@H]1C[C@H]1NCCc2cc(OC)c(OC)cc21
- cell viability (DLD1 [1]): 0.984 ± 0.094
- cell viability (HCT116): 0.815 ± 0.3
- cell viability (SW480 [2]): 0.902 ± 0.059
- TCF/Wnt firefly luciferase reporter signal (DLD1 [3]): 0.615 ± 0.1
- TCF/Wnt firefly luciferase reporter signal (SW480 [4]): 0.608 ± 0.064

SMILES: CC1=CC(=O)c2c(O)cccc2C1=O
- cell viability (DLD1 [1]): 0.0607 ± 0.019
- cell viability (HCT116): 0.229 ± 0.24
- cell viability (SW480 [2]): 0.404 ± 0.51
- TCF/Wnt firefly luciferase reporter signal (DLD1 [3]): 0.0412 ± 0.032
- TCF/Wnt firefly luciferase reporter signal (SW480 [4]): 0.157 ± 0.19

SMILES: CN1[C@H]2C[C@H](OC(=O)[C@H](CO)c3ccccc3)C[C@@H]1[C@@H](O)C2
- cell viability (DLD1 [1]): 0.934 ± 0.033
- cell viability (HCT116): 1 ± 0.039
- cell viability (SW480 [2]): 0.957 ± 0.03
- TCF/Wnt firefly luciferase reporter signal (DLD1 [3]): 0.924 ± 0.025
- TCF/Wnt firefly luciferase reporter signal (SW480 [4]): 0.94 ± 0.073
